{"source": "PubChem BioAssay (NCI)", "note": "This is part of a sample that, as a whole, favours compounds with a hit. Of some 83,000 tested, about 20% had one in any assay.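 Negative percent growth values reflect cell death: -40 means 40% of the cells present at the start died, and -100 means all died.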 Values without a mark were called inactive. Calls of active or inactive are those of the source. Rule for the calls: active = growth percent below 10; inactive = the rest."}
{"system": "UACC-62 melanoma", "assay": "NCI-60 one-dose screen, 48 h (100 = growth as untreated, 0 = no growth, -100 = all killed)", "details": "10 µM unless noted"}
{"smiles": "COc1ccccc1N1CCN(CC(O)COc2c(Br)c(Br)c(Br)c3c2OC(C)(C)C3)CC1", "note": "(stereo not drawn)", "growth": "56.6%"}
{"smiles": "CC(=O)N[C@@H](CNC(=O)c1cc(NC(=O)c2cc(NC(=O)c3cc(NC(=O)c4nccn4C)cn3C)cn2C)cn1C)CC(=O)Nc1cn(C)c(C(=O)Nc2cc(C(=O)Nc3cc(C(=O)Nc4cc(C(=O)NCCCN(C)CCCNC(=O)c5cccc(C(=O)O)c5)n(C)c4)n(C)c3)n(C)c2)n1", "growth": "59.1%"}
{"smiles": "O=[N+]([O-])c1ccc(NS(=O)(=O)c2cc(Cl)ccc2Cl)c2ccccc12", "growth": "17.1%"}
{"smiles": "CN1CCN(C(=O)/C=C/c2ccc([N+](=O)[O-])o2)CC1", "growth": "69.9%"}
{"smiles": "CCn1cc(/C=C2\\Oc3cc(OCC#N)ccc3C2=O)c2cc(OC)ccc21", "growth": "44.6%"}
{"smiles": "S=c1ssnc1-c1ccccn1", "growth": "34.5%"}
{"smiles": "COc1ccc2c(c1)nnc1c3cccnc3[nH]c21", "growth": "-0.424% (active)"}
{"smiles": "COc1cccc(/C=N/C(=S)NC2(C)C3CCC(C3)C2(C)C)c1O", "note": "(stereo not drawn)", "growth": "94.5%"}
{"smiles": "CC1(C)Cc2c(Br)c(Br)c(Br)c(OCC(O)CN3CCN(c4ccccn4)CC3)c2O1", "note": "(stereo not drawn)", "growth": "92.9%"}
{"smiles": "O=C1OC(c2ccc(-c3ccccc3)cc2)=C/C1=C/C=C/c1ccccc1", "growth": "96.8%"}
{"smiles": "CCCCCn1ncc(-c2c(O)c(O)cc3c(O)c(-c4c(C)cc5c(-c6cnn(CCCCC)n6)c(O)c(O)cc5c4O)c(C)cc23)n1", "growth": "-11.8% (active)"}
{"smiles": "CCC1S/C(=N\\N=C(/C)c2cc3ccccc3o2)N(c2ccccc2)C1=O", "note": "(stereo not drawn)", "growth": "79.5%"}
{"smiles": "CS(=O)(=O)OCC(COS(C)(=O)=O)C(c1ccccc1)c1ccccc1", "growth": "90.3%"}
{"smiles": "CC(=O)c1cc2c(N)c(C(=O)Nc3cccc(Cl)c3)sc2nc1C", "growth": "56.2%"}
{"smiles": "ClC1c2ccccc2CCc2ccccc21", "growth": "98.5%"}
{"smiles": "CCOC(=O)C(C)(CSSCC(C)(NC(=O)c1ccc2ccccc2c1)C(=O)OCC)NC(=O)c1ccc2ccccc2c1", "note": "(stereo not drawn)", "growth": "96.1%"}
{"smiles": "COc1ccccc1S(=O)(=O)Nc1ccc2c3c(cc(-c4ccoc4)nc13)C(=O)N2C", "growth": "38.3%"}
{"smiles": "CN1CCN(Cn2nc(-c3cc(Cl)cc(Cl)c3Cl)n(/N=C/c3ccc(Cl)cc3)c2=S)CC1", "growth": "90%"}
{"smiles": "Cc1ccn2cc(Cc3cc(=O)oc4c3ccc3ccccc34)c(=O)nc2c1", "growth": "96.6%"}
{"smiles": "C=C1C(=O)O[C@H]2[C@H]1CC/C(COC(=O)c1ccc(Br)cc1)=C\\CC[C@@]1(C)O[C@@H]21", "growth": "-52.4% (active)"}
{"smiles": "COc1cc2ncnc(Oc3ccc(NC(=O)Nc4ccc(CN5CCOCC5)c(C(F)(F)F)c4)c4ccccc34)c2cc1OC", "growth": "28%"}
{"smiles": "Cc1cccc(NC(=O)CCc2ccc(N3C(N)=NC(N)=NC3(C)C)cc2)c1", "growth": "24.6%"}
{"smiles": "CN(C)c1ncc(C#Cc2c(F)cccc2F)c2ccccc12", "growth": "71.4%"}
{"smiles": "O=C(NC(=S)Nc1ccc(Cl)cc1)c1ccccc1", "growth": "85.5%"}
{"smiles": "COc1cc2nc(C(=O)N3CCCCC3)cc(Nc3ccccc3)c2cc1OC", "growth": "104%"}
{"smiles": "Oc1ccc(O)c(-[n+]2ccccc2)c1", "growth": "103%"}
{"smiles": "COc1cc2c(/C=C3/C(=O)Nc4ccc(O)cc43)c(Cl)n(Cc3cc(OC)c(OC)c(OC)c3)c2cc1C", "growth": "36.6%"}
{"smiles": "N#Cc1c(N)nc2c(c1N)C(c1ccc(Cl)cc1)C1=C(CCCC1=O)N2c1sc2c(c1C#N)CCCC2", "note": "(stereo not drawn)", "growth": "88.3%"}
{"smiles": "COc1ccc2c(c1)nnn1c3ncccc3c(N=O)c21", "growth": "-76.8% (active)"}
{"smiles": "COc1cc(NC(C)CCCN2C(=O)c3ccccc3C2=O)c2nc(C)ccc2c1OC", "note": "(stereo not drawn)", "growth": "74.9%"}
{"smiles": "O=C(Nc1ccc(F)cc1)Nc1ccc(Cl)c([N+](=O)[O-])c1", "growth": "15.9%"}
{"smiles": "COc1cc(/C=C/C(=O)c2c(C)n([O-])c3cc(C)c(C)cc3[n+]2=O)cc(OC)c1OC", "growth": "64%"}
{"smiles": "CCC1S/C(=N\\N=C(/C)c2cccs2)N(c2ccccc2)C1=O", "note": "(stereo not drawn)", "growth": "117%"}
{"smiles": "O=C(Nc1cccc([N+](=O)[O-])c1)c1ccc2ccccc2c1O", "growth": "20.4%"}
{"smiles": "CC(C)(C)OC(=O)N1CCN(CCn2cc(C(F)(F)F)c3c(Cl)ncnc32)CC1", "growth": "55.4%"}
{"smiles": "COc1cc(NC(C)CCCN2C(=O)c3ccccc3C2=O)c2ncccc2c1OC", "note": "(stereo not drawn)", "growth": "90.1%"}
{"smiles": "CSc1nc(N)nc2c1ncn2C", "growth": "102%"}
{"smiles": "O=C1C(SCCO)=C(SCCO)C(=O)N1c1ccc(-c2ccccc2)cc1", "growth": "62.5%"}
{"smiles": "OCc1cnccc1NC12CC3CC(CC(C3)C1)C2", "growth": "104%"}
{"system": "LOX IMVI melanoma", "assay": "NCI-60 one-dose screen, 48 h (100 = growth as untreated, 0 = no growth, -100 = all killed)", "details": "10 µM unless noted"}
{"smiles": "COc1ccccc1N1CCN(CC(O)COc2c(Br)c(Br)c(Br)c3c2OC(C)(C)C3)CC1", "note": "(stereo not drawn)", "growth": "18.5%"}
{"smiles": "CC(=O)N[C@@H](CNC(=O)c1cc(NC(=O)c2cc(NC(=O)c3cc(NC(=O)c4nccn4C)cn3C)cn2C)cn1C)CC(=O)Nc1cn(C)c(C(=O)Nc2cc(C(=O)Nc3cc(C(=O)Nc4cc(C(=O)NCCCN(C)CCCNC(=O)c5cccc(C(=O)O)c5)n(C)c4)n(C)c3)n(C)c2)n1", "growth": "80.7%"}
{"smiles": "O=[N+]([O-])c1ccc(NS(=O)(=O)c2cc(Cl)ccc2Cl)c2ccccc12", "growth": "56.4%"}
{"smiles": "CN1CCN(C(=O)/C=C/c2ccc([N+](=O)[O-])o2)CC1", "growth": "66.7%"}
{"smiles": "CCn1cc(/C=C2\\Oc3cc(OCC#N)ccc3C2=O)c2cc(OC)ccc21", "growth": "33.1%"}
{"smiles": "S=c1ssnc1-c1ccccn1", "growth": "6.73% (active)"}
{"smiles": "COc1ccc2c(c1)nnc1c3cccnc3[nH]c21", "growth": "-30.8% (active)"}
{"smiles": "COc1cccc(/C=N/C(=S)NC2(C)C3CCC(C3)C2(C)C)c1O", "note": "(stereo not drawn)", "growth": "70.8%"}
{"smiles": "CC1(C)Cc2c(Br)c(Br)c(Br)c(OCC(O)CN3CCN(c4ccccn4)CC3)c2O1", "note": "(stereo not drawn)", "growth": "68.6%"}
{"smiles": "O=C1OC(c2ccc(-c3ccccc3)cc2)=C/C1=C/C=C/c1ccccc1", "growth": "99.3%"}
{"smiles": "CCCCCn1ncc(-c2c(O)c(O)cc3c(O)c(-c4c(C)cc5c(-c6cnn(CCCCC)n6)c(O)c(O)cc5c4O)c(C)cc23)n1", "growth": "-40.7% (active)"}
{"smiles": "CCC1S/C(=N\\N=C(/C)c2cc3ccccc3o2)N(c2ccccc2)C1=O", "note": "(stereo not drawn)", "growth": "93.7%"}
{"smiles": "CS(=O)(=O)OCC(COS(C)(=O)=O)C(c1ccccc1)c1ccccc1", "growth": "99.7%"}
{"smiles": "CC(=O)c1cc2c(N)c(C(=O)Nc3cccc(Cl)c3)sc2nc1C", "growth": "89.5%"}
{"smiles": "ClC1c2ccccc2CCc2ccccc21", "growth": "93.6%"}
{"smiles": "CCOC(=O)C(C)(CSSCC(C)(NC(=O)c1ccc2ccccc2c1)C(=O)OCC)NC(=O)c1ccc2ccccc2c1", "note": "(stereo not drawn)", "growth": "89%"}
{"smiles": "COc1ccccc1S(=O)(=O)Nc1ccc2c3c(cc(-c4ccoc4)nc13)C(=O)N2C", "growth": "51.9%"}
{"smiles": "CN1CCN(Cn2nc(-c3cc(Cl)cc(Cl)c3Cl)n(/N=C/c3ccc(Cl)cc3)c2=S)CC1", "growth": "90.4%"}
{"smiles": "Cc1ccn2cc(Cc3cc(=O)oc4c3ccc3ccccc34)c(=O)nc2c1", "growth": "98.6%"}
{"smiles": "C=C1C(=O)O[C@H]2[C@H]1CC/C(COC(=O)c1ccc(Br)cc1)=C\\CC[C@@]1(C)O[C@@H]21", "growth": "-94.6% (active)"}
{"smiles": "COc1cc2ncnc(Oc3ccc(NC(=O)Nc4ccc(CN5CCOCC5)c(C(F)(F)F)c4)c4ccccc34)c2cc1OC", "growth": "21.5%"}
{"smiles": "Cc1cccc(NC(=O)CCc2ccc(N3C(N)=NC(N)=NC3(C)C)cc2)c1", "growth": "18.7%"}
{"smiles": "CN(C)c1ncc(C#Cc2c(F)cccc2F)c2ccccc12", "growth": "85.2%"}
{"smiles": "O=C(NC(=S)Nc1ccc(Cl)cc1)c1ccccc1", "growth": "106%"}
{"smiles": "COc1cc2nc(C(=O)N3CCCCC3)cc(Nc3ccccc3)c2cc1OC", "growth": "94.9%"}
{"smiles": "Oc1ccc(O)c(-[n+]2ccccc2)c1", "growth": "95.7%"}
{"smiles": "COc1cc2c(/C=C3/C(=O)Nc4ccc(O)cc43)c(Cl)n(Cc3cc(OC)c(OC)c(OC)c3)c2cc1C", "growth": "39.7%"}
{"smiles": "N#Cc1c(N)nc2c(c1N)C(c1ccc(Cl)cc1)C1=C(CCCC1=O)N2c1sc2c(c1C#N)CCCC2", "note": "(stereo not drawn)", "growth": "81.5%"}
{"smiles": "COc1ccc2c(c1)nnn1c3ncccc3c(N=O)c21", "growth": "-59.1% (active)"}
{"smiles": "COc1cc(NC(C)CCCN2C(=O)c3ccccc3C2=O)c2nc(C)ccc2c1OC", "note": "(stereo not drawn)", "growth": "85.7%"}
{"smiles": "O=C(Nc1ccc(F)cc1)Nc1ccc(Cl)c([N+](=O)[O-])c1", "growth": "9.41% (active)"}
{"smiles": "COc1cc(/C=C/C(=O)c2c(C)n([O-])c3cc(C)c(C)cc3[n+]2=O)cc(OC)c1OC", "growth": "51.7%"}
{"smiles": "CCC1S/C(=N\\N=C(/C)c2cccs2)N(c2ccccc2)C1=O", "note": "(stereo not drawn)", "growth": "105%"}
{"smiles": "O=C(Nc1cccc([N+](=O)[O-])c1)c1ccc2ccccc2c1O", "growth": "63.3%"}
{"smiles": "CC(C)(C)OC(=O)N1CCN(CCn2cc(C(F)(F)F)c3c(Cl)ncnc32)CC1", "growth": "-81% (active)"}
{"smiles": "COc1cc(NC(C)CCCN2C(=O)c3ccccc3C2=O)c2ncccc2c1OC", "note": "(stereo not drawn)", "growth": "79.2%"}
{"smiles": "CSc1nc(N)nc2c1ncn2C", "growth": "92.6%"}
{"smiles": "O=C1C(SCCO)=C(SCCO)C(=O)N1c1ccc(-c2ccccc2)cc1", "growth": "-45% (active)"}
{"smiles": "OCc1cnccc1NC12CC3CC(CC(C3)C1)C2", "growth": "96.7%"}
